Our source for the outcome and AC50 values is PubChem BioAssay (EPA / NIEHS).

The structures appear in SMILES notation. Values joined by “and” are separate entries in the source; they are usually repeats but may differ in a detail not shown here. Identical values can stand only once. Results filed as inconclusive are left out. Active and inactive are the calls of the source. The calls were made as follows: active = hit-call score of the fitted dose curve at least 0.9, where 1 is the maximum; inconclusive = response in the unintended direction; inactive = score below 0.9.

For experiment [1], the target named is guinea pig Opioid, Kappa 1 Receptor (OpiateK), OPRK1 (gene 100135587) (UniProt P41144). Description: NVS_GPCR_gOpiateK: NovaScreen (NVS) G Protein-Coupled Receptor Assay for guinea pig Opioid, Kappa 1 Receptor (OpiateK) (AID 2283252).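 Also: active means reduced radioligand binding relative to DMSO.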 Put shortly: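 Radioligand binding to kappa opioid receptor in guinea pig cerebellar membranes, read by filtration and scintillation at 2 h. Compounds first tested in duplicate at 25 uM, then actives in concentration series; signal loss fitted against DMSO.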

For experiment [2], the target named is human Serotonin, 5-Hydroxytryptamine Receptor 6 (5HT6), HTR6 (gene 3362) (UniProt P50406). Description: NVS_GPCR_h5HT6: NovaScreen (NVS) G Protein-Coupled Receptor Assay for human Serotonin, 5-Hydroxytryptamine Receptor 6 (5HT6) (AID 2283253). An outline of the steps:
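Filter scintillation counting of radioligand displacement from HEK293-expressed 5HT6, 1 hour post-dose, with loss of signal relative to DMSO. Single 25 uM duplicates first, with concentration series for confirmation.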

Experiment [3] addresses human Serotonin, 5-Hydroxytryptamine Receptor 2A (5HT2A), HTR2A (gene 3356) (UniProt P28223). Description: NVS_GPCR_h5HT2A: NovaScreen (NVS) G Protein-Coupled Receptor Assay for human Serotonin, 5-Hydroxytryptamine Receptor 2A (5HT2A) (AID 2283249). Put shortly: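 Radioligand displacement on human cortex tissue extract, counted by filtration and scintillation 1.5 h post-dosing. Initial single-concentration screen at 25 uM in duplicate, concentration series in follow-up; DMSO as baseline.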

Experiment [4] deals with guinea pig Muscarinic, Peripheral (Mperiperal) Receptor, Non-selective Binding, gene 100379235. Description: NVS_GPCR_gMPeripheral_NonSelective: NovaScreen (NVS) G Protein-Coupled Receptor Assay for guinea pig Muscarinic, Peripheral (Mperiperal) Receptor, Non-selective Binding (AID 2283250). Put shortly:
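Screened in duplicate at 25 uM, hits retested in concentration series to 50 uM max, using bladder membrane radioligand displacement from guinea pig. Filtration and scintillation counting 1 h post-dose, fitted relative to DMSO.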

For experiment [5], the target named is human Serotonin, 5-Hydroxytryptamine Receptor 5A (5HT5A), HTR5A (gene 3361) (UniProt P47898). Description: NVS_GPCR_h5HT5A: NovaScreen (NVS) G Protein-Coupled Receptor Assay for human Serotonin, 5-Hydroxytryptamine Receptor 5A (5HT5A) (AID 2283251). Put shortly:
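Membranes from HEK293 cells, radioligand binding read by filtration and scintillation after 1 h. Single-concentration duplicate testing at 25 uM, then concentration-response for actives; positive-direction fitting relative to DMSO.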

In experiment [6] the target is human Adenosine A1 Receptor (AdoRA1), ADORA1 (gene 134) (UniProt P30542). Description: NVS_GPCR_hAdoRA1: NovaScreen (NVS) G Protein-Coupled Receptor Assay for human Adenosine A1 Receptor (AdoRA1) (AID 2283254). Put shortly:
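Hum. cortical membranes + radioligand, cmpd 1 h; filtration, scintillation count. Readout = decrease vs DMSO. Primary 25 uM dup; hits → conc. series.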

In experiment [7] the target is human Serotonin, 5-Hydroxytryptamine Receptor 7 (5HT7), HTR7 (gene 3363) (UniProt P34969). Kind of experiment: NVS_GPCR_h5HT7: NovaScreen (NVS) G Protein-Coupled Receptor Assay for human Serotonin, 5-Hydroxytryptamine Receptor 7 (5HT7) (AID 2283255).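 Also: hits reduce specific radioligand binding relative to DMSO.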 Put shortly: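 Filter-bound radioactivity counted after 1 h, with loss of specific radioligand binding fitted against DMSO. Membrane protein came from CHO cells expressing human 5HT7. Chemicals were tested first at 25 uM in duplicate, then in concentration series if active.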

For experiment [8], the target named is human Adenosine A2a Receptor (AdoRA2a), ADORA2A (gene 135) (UniProt P29274). Description: NVS_GPCR_hAdoRA2a: NovaScreen (NVS) G Protein-Coupled Receptor Assay for human Adenosine A2a Receptor (AdoRA2a) (AID 2283256). An outline of the steps:
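Compounds screened in duplicate at 25 uM, with actives followed up in concentration series, for displacement of a radioligand from HEK293-derived receptor protein. Bound counts read by filter scintillation at 1.5 hours, DMSO as baseline.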

In experiment [9] the target is human Adrenergic, Alpha 2A Receptor (Adra2A), ADRA2A (gene 150) (UniProt P08913). Description: NVS_GPCR_hAdra2A: NovaScreen (NVS) G Protein-Coupled Receptor Assay for human Adrenergic, Alpha 2A Receptor (Adra2A) (AID 2283257). An outline of the steps: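 Displacement of a specific radioligand from HT29 membrane protein was counted by filter scintillation after 1 h. Compounds were screened in duplicate at 25 uM, and actives were retested in concentration series. Fitting was positive-direction against DMSO.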

The target in experiment [10] is human Adrenergic, Beta 1 Receptor (Adrb1), ADRB1 (gene 153) (UniProt P08588). Description: NVS_GPCR_hAdrb1: NovaScreen (NVS) G Protein-Coupled Receptor Assay for human Adrenergic, Beta 1 Receptor (Adrb1) (AID 2283258). Put shortly: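 Membranes/protein extracted from human neuroepithelioma cells, radioligand competition binding read by filtration and scintillation 2 h post-dose. Single 25 uM duplicate screen, then concentration-response follow-up; DMSO as negative control.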

The target in experiment [11] is human Adrenergic, Alpha 2c Receptor (Adra2C), ADRA2C (gene 152) (UniProt P18825). Description: NVS_GPCR_hAdra2C: NovaScreen (NVS) G Protein-Coupled Receptor Assay for human Adrenergic, Alpha 2c Receptor (Adra2C) (AID 2283259). An outline of the steps: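 Screened first in duplicate at 25 uM, with actives then run as concentration series. Membranes from Sf9 cells were exposed for 1 h, and displacement of radioligand was counted after filtration, using DMSO as baseline.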

Experiment [12] has as its target Beta-2 adrenergic receptor (Homo sapiens) (UniProt P07550). Kind of experiment: NVS_GPCR_hAdrb2: NovaScreen (NVS) G Protein-Coupled Receptor Assay for human Adrenergic, Beta 2 Receptor (Adrb2) (AID 2283261). Put shortly: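 Compounds screened in duplicate at 25 uM, then actives in concentration series. Human beta-2 receptor from CHO material, cell-free; radioligand displacement after 1 h measured by filtration and scintillation against DMSO baseline.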

For experiment [13], the target named is human Adrenergic, Beta 3 Receptor (Adrb3), ADRB3 (gene 155) (UniProt P13945). Description: NVS_GPCR_hAdrb3: NovaScreen (NVS) G Protein-Coupled Receptor Assay for human Adrenergic, Beta 3 Receptor (Adrb3) (AID 2283262). Put shortly:
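A cell-free filter binding assay read by scintillation counting, with displacement of a specific radioligand measured after 1 hour. The receptor source was SK-N-MC extracts (cells pretreated with isoproterenol and 8-bromo-cAMP). Compounds were first tested at 25 uM in duplicate and then in concentration series.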

For experiment [14], the target named is Type-1 angiotensin II receptor (Homo sapiens) (UniProt P30556). Kind of experiment: NVS_GPCR_hAT1: NovaScreen (NVS) G Protein-Coupled Receptor Assay for human Angiotensin II receptor type 1 (AT1) (AID 2283263). An outline of the steps: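 Hits from a 25 uM duplicate screen (threshold e.g. 30% inhibition) were run in concentration-response with 50 uM top concentration. Displacement of specific radioligand from KAN-TS membrane preparations measured after 3 h by filter scintillation, DMSO as baseline.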

Experiment [15] has as its target human Dopamine Receptor D4.4 (DRD4.4), DRD4 (gene 1815) (UniProt P21917). Kind of experiment: NVS_GPCR_hDRD4.4: NovaScreen (NVS) G Protein-Coupled Receptor Assay for human Dopamine Receptor D4.4 (DRD4.4) (AID 2283264). An outline of the steps:
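Filter-binding assay with a tritiated or iodinated ligand, cell-free receptor prepared from CHO, 1 hour. Loss of bound radioactivity versus DMSO; single 25 uM duplicate screen, then concentration-response for actives.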

Experiment [16] addresses human Endothelin Receptor Type A (ETA), EDNRA (gene 1909) (UniProt P25101). Description: NVS_GPCR_hETA: NovaScreen (NVS) G Protein-Coupled Receptor Assay for human Endothelin Receptor Type A (ETA) (AID 2283265). Put shortly: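 Binding of radioligand to membrane protein extracted from SH-SY5Y cells was read by filtration and scintillation after 3 h. Compounds were screened at 25 uM in duplicate, with hits followed up in singleton concentration series to 50 uM.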

Experiment [17] deals with human Dopamine Receptor D2 (DRD2), DRD2 (gene 1813) (UniProt P14416). Description: NVS_GPCR_hDRD2s: NovaScreen (NVS) G Protein-Coupled Receptor Assay for human Dopamine Receptor D2 (DRD2) (AID 2283266). An outline of the steps: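 Test compound (25 uM, duplicate in the primary screen; concentration series at follow-up) competed with radioligand for human DRD2 in CHO-derived membrane protein. Filter-based scintillation counting was done 1.5 hours after dosing, with loss of signal analysed against DMSO.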

Experiment [18] has as its target human Endothelin Receptor Type B (ETB), EDNRB (gene 1910) (UniProt P24530). Kind of experiment: NVS_GPCR_hETB: NovaScreen (NVS) G Protein-Coupled Receptor Assay for human Endothelin Receptor Type B (ETB) (AID 2283267). An outline of the steps:
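Filter-based scintillation readout of radioligand displacement, 4 h, using membranes from human astrocytoma cells. Actives from a 25 uM duplicate screen were retested in concentration-response (top 50 uM) relative to DMSO baseline.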

Experiment [19] addresses human Histamine 1 Receptor (H1), HRH1 (gene 3269) (UniProt P35367). Description: NVS_GPCR_hH1: NovaScreen (NVS) G Protein-Coupled Receptor Assay for human Histamine 1 Receptor (H1) (AID 2283268). Put shortly:
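Filter-based scintillation detection of radioligand binding to human H1, 1 h incubation; chemicals screened in duplicate at 25 uM, then concentration-response; signal loss relative to DMSO taken as activity.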

The target in experiment [20] is D(1A) dopamine receptor (Homo sapiens) (UniProt P21728). Kind of experiment: NVS_GPCR_hDRD1: NovaScreen (NVS) G Protein-Coupled Receptor Assay for human Dopamine Receptor D1 (DRD1) (AID 2283269). Put shortly:
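HEK293-derived receptor preparation; radioligand competitive displacement; 1 h; filtration + scintillation counting. DMSO = negative control/baseline. Primary: 25 uM, duplicate; secondary: concentration–response for actives.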

Chain of human Serotonin, 5-Hydroxytryptamine Receptor 7 (5HT7), HTR7 (gene 3363) (P34969 whole entry, looked up): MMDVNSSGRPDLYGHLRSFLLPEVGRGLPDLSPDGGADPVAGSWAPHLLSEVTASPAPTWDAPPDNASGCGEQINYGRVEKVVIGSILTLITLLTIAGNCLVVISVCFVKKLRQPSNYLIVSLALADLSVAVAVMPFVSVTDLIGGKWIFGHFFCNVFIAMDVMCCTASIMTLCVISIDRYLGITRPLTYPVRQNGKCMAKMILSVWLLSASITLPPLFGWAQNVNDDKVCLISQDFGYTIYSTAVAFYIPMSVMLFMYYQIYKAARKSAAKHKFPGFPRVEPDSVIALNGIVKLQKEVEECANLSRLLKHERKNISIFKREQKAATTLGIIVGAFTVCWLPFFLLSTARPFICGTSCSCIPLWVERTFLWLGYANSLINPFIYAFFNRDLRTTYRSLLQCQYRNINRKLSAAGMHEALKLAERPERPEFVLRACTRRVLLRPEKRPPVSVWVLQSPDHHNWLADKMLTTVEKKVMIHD
Chain of D(1A) dopamine receptor (Homo sapiens) (P21728 whole entry, looked up): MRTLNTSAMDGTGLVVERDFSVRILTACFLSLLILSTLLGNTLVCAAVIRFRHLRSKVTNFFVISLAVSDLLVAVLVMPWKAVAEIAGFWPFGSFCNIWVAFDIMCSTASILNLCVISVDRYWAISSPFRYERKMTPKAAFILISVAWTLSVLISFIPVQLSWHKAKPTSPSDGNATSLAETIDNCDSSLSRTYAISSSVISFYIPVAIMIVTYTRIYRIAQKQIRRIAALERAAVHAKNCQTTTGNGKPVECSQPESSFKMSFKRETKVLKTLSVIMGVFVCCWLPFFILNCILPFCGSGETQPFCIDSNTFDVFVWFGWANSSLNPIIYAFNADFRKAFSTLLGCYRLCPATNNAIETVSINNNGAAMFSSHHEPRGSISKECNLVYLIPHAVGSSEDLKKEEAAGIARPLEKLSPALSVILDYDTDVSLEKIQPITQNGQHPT
Chain of human Adenosine A2a Receptor (AdoRA2a), ADORA2A (gene 135) (P29274 whole entry, looked up): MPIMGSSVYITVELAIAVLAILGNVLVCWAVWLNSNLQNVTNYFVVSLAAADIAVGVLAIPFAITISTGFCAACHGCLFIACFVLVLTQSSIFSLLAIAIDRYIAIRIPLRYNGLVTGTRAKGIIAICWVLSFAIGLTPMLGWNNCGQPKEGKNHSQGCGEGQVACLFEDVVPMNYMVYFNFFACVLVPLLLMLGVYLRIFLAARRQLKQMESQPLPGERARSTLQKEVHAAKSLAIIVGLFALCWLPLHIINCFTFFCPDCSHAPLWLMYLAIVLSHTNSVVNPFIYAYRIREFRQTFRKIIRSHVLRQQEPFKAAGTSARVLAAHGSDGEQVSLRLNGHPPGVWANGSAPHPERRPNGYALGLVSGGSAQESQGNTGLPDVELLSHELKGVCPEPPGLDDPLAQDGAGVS
Chain of human Serotonin, 5-Hydroxytryptamine Receptor 5A (5HT5A), HTR5A (gene 3361) (P47898 whole entry, looked up): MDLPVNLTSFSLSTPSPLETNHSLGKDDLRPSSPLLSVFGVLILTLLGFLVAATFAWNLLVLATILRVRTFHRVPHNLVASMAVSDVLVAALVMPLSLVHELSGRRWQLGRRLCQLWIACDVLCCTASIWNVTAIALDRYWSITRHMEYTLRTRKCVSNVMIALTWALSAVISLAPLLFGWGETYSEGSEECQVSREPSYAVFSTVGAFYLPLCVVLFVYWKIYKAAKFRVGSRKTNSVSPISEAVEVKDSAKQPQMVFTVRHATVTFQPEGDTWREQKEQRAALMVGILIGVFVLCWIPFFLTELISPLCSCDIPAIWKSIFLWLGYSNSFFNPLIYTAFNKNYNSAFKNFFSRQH
Chain of human Serotonin, 5-Hydroxytryptamine Receptor 6 (5HT6), HTR6 (gene 3362) (P50406 whole entry, looked up): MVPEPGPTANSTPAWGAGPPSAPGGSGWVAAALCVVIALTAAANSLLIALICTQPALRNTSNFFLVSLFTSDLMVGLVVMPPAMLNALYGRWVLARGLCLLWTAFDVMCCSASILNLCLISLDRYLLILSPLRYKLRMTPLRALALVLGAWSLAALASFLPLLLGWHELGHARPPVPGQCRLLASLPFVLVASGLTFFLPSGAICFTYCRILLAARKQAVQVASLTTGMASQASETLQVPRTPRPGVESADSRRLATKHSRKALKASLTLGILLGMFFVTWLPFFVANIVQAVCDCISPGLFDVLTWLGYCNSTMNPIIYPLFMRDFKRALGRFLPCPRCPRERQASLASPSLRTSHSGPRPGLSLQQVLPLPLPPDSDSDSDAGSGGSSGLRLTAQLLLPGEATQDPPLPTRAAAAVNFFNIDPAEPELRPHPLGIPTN
Chain of guinea pig Opioid, Kappa 1 Receptor (OpiateK), OPRK1 (gene 100135587) (P41144 whole entry, looked up): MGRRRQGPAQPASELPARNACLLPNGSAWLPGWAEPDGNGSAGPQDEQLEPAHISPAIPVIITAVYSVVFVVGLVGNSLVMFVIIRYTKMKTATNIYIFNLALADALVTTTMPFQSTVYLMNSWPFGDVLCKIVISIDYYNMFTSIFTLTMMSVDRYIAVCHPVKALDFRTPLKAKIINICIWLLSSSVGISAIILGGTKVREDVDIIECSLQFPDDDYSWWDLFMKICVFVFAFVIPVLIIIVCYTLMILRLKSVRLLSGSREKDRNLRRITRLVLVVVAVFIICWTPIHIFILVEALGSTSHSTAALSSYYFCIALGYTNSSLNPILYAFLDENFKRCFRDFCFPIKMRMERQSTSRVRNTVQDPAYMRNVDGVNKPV
Chain of human Adrenergic, Alpha 2c Receptor (Adra2C), ADRA2C (gene 152) (P18825 whole entry, looked up): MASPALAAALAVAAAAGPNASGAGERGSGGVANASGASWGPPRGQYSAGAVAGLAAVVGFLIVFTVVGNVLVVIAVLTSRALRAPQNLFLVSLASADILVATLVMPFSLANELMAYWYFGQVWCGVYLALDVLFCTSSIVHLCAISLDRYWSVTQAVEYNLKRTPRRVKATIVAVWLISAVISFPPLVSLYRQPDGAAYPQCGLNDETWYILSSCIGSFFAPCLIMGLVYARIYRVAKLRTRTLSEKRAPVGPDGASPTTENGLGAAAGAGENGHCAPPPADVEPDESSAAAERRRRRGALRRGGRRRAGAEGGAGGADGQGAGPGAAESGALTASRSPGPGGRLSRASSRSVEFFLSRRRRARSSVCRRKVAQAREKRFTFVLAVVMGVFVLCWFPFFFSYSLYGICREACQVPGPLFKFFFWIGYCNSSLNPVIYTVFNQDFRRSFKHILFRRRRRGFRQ
Chain of human Dopamine Receptor D2 (DRD2), DRD2 (gene 1813) (P14416 whole entry, looked up): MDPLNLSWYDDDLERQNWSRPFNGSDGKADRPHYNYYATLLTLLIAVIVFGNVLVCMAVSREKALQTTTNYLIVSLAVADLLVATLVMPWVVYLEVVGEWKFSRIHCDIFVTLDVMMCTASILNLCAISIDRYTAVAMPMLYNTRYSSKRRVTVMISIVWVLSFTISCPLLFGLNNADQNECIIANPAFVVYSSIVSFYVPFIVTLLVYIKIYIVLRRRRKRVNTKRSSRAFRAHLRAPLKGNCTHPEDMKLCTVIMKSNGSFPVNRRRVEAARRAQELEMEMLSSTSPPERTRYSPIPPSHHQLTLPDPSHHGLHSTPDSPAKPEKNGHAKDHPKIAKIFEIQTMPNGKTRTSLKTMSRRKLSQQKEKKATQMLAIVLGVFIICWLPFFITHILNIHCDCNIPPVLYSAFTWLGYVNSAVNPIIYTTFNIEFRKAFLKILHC
Chain of human Histamine 1 Receptor (H1), HRH1 (gene 3269) (P35367 whole entry, looked up): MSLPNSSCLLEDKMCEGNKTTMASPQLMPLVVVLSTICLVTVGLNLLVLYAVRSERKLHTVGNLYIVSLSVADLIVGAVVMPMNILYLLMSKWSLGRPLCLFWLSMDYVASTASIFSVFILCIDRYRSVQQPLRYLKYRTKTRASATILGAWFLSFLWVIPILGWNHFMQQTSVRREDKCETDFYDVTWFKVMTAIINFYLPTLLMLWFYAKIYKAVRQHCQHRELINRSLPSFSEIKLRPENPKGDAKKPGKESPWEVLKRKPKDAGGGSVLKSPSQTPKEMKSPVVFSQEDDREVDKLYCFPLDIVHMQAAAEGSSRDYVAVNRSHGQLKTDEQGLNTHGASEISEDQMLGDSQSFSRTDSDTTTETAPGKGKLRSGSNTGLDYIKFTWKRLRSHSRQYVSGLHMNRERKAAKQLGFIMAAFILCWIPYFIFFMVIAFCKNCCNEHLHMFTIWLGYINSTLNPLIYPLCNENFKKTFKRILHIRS
Chain of human Adrenergic, Beta 3 Receptor (Adrb3), ADRB3 (gene 155) (P13945 whole entry, looked up): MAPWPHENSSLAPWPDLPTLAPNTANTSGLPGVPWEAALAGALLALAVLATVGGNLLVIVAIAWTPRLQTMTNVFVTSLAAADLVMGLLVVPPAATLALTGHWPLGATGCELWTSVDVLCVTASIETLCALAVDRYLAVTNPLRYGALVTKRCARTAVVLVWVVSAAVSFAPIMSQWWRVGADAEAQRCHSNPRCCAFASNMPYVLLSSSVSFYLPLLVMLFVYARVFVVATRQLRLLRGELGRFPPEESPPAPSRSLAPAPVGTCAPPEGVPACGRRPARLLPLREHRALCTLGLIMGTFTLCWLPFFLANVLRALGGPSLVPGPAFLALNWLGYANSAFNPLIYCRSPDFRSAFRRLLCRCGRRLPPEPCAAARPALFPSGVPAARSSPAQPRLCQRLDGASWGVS
Chain of human Serotonin, 5-Hydroxytryptamine Receptor 2A (5HT2A), HTR2A (gene 3356) (P28223 whole entry, looked up): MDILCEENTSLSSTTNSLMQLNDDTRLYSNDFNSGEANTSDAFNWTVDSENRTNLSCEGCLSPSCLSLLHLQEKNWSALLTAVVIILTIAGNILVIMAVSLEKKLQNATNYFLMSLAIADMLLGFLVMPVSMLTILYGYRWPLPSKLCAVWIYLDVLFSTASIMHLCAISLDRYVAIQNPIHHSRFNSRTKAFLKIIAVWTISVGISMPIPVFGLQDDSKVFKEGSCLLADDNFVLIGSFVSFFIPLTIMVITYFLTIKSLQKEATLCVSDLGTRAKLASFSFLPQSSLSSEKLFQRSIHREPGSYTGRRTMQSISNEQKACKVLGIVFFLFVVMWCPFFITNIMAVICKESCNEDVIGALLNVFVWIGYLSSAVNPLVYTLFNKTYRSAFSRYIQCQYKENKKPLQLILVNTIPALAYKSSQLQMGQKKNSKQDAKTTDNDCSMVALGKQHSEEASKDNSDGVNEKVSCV

For `Cn1sc(Cl)cc1=O`, the outcome in experiment [1] and in experiment [2] was inactive.

With `C=C(C)C(=O)[O][Sn]([CH2]CCC)([CH2]CCC)[CH2]CCC`, the AC50 in experiment [3] is 36.2 µM (active); in [4] it was 14 µM (active); in [5], 2.16 µM (active); in [1] it was 16.9 µM (active); in [2], 4.82 µM (active); in experiment [6], 25 µM (active). The AC50 in experiment [7] is 0.499 µM (active); in experiment [8] it was 6.84 µM (active); in [9], 4.06 µM (active); in [10] it was 0.925 µM (active); in [11] it was 0.281 µM (active); in [12], 4.57 µM (active). For the same molecule, the AC50 is 25 µM (active) in [13]; 2.23 µM (active) in [14]; 1.75 µM (active) in [15]; 0.697 µM (active) in experiment [16]; 0.363 µM (active) in experiment [17]; 14.8 µM (active) in experiment [18]. The AC50 in experiment [19] was 1.96 µM (active); in experiment [20] it was 0.326 µM (active).

For the molecule `CCC(=O)C(CC(C)N(C)C)(c1ccccc1)c1ccccc1` (configuration not stated), the half-maximal activity concentration (AC50) is 5.61 µM (active) in [3]; 7.94 µM (active) in experiment [4]; 6.69 µM (active) in [5]; 1.42 µM (active) in experiment [1]; 18.1 µM (active) in experiment [2]; 3.59 µM (active) in [7]. Moreover, the AC50 in experiment [9] is 16 µM (active); in experiment [17], 5.6 µM (active); in experiment [19], 7.25 µM (active). For the same molecule, the call in [11] and in [13] was inactive.

Consider `CCOP(=S)(OCC)SCSP(=S)(OCC)OCC`, for which the molecule was called inactive in experiment [17].

For `CCOC(=O)/C=C(C)/C=C/C[C@@H](C)CCCC(C)C`, the AC50 in [20] is 32.1 µM (active).

For the molecule `O=C(O)C(F)(F)C(F)(F)C(F)(F)C(F)(F)C(F)(F)C(F)(F)C(F)(F)C(F)(F)C(F)(F)C(F)(F)F`, the call in [5] and in experiment [20] was inactive. Also, the AC50 in [7] is 12.9 µM (active); in experiment [8], 2.43 µM (active); in experiment [11], 4.5 µM (active); in [17], 11 µM (active).

Turning to `Clc1ccc(C2(Cn3cncn3)CC(Br)CO2)c(Cl)c1` (configuration not stated), in experiment [1], the AC50 is 11.8 µM (active).

Consider `COP(=S)(OC)Oc1ccc(Sc2ccc(OP(=S)(OC)OC)cc2)cc1`, for which, in experiment [8], the AC50 is 17.1 µM (active).

On to `COS(=O)(=O)c1ccc(C)cc1`, for which, in experiment [8], the result was inactive.

For the molecule `COc1cc(-c2ccc(N)c(OC)c2)ccc1N`, the molecule was called inactive in [7]. Further, the AC50 was 16.7 µM (active) in experiment [15]; 5.28 µM (active) and 9.98 µM (active) in [17].
